Inconclusive results are not listed. Activity calls are given as the source filed them. Calls come from the whole dose curve; as a rule, active = well fitted curve in the direction sought with a large enough effect in the repeat runs; inconclusive = weak or mixed curves; inactive = no such curve, though single readings can be large; an effect the other way counts as inactive or inconclusive.

The first experiment can be described thus: qHTS assay to identify small molecule antagonists of the estrogen related receptor (ERR) signaling pathway - cell viability counter screen (AID 1224818). The following applies: ERR reporter cell line viability counter screen; series mostly up to 46.1 µM. In short, it runs like this:
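Compounds dissolved in DMSO were applied to ERR cells seeded at 2,000 per well 6 h earlier. Cell viability followed 17.5 h later via 30-min CellTiter-Fluor fluorescence.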
As to `NC1=NCC2c3ccccc3Cc3ccccc3N12` (stereo unspecified), the outcome was inactive.

Consider `CC(=O)Oc1cc(C(C)C)c(OCCN(C)C)cc1C`, for which the compound was classed as inactive.

For `CN(C)CC[C@@H](c1ccc(Cl)cc1)c1ccccn1`, the compound was classed as inactive.

A further experiment is described as follows: qHTS assay to identify small molecule antagonists of the estrogen related receptor signaling pathway with the pleiotropic PPARgamma coactivator (PGC) cell viability counter screen (AID 1224822). The following applies: ERR/PGC reporter cell line viability counter screen; series mostly up to 46.1 µM. The method, boiled down: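 Counter screen for cell viability: PGC/ERR cells, 6 h pre-incubation after plating, 17.5 h compound exposure at 37 C, fluorescence from CellTiter-Fluor after 30 min.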
(In general: Quantitative high-throughput screening tests each substance at several concentrations.)
For the compound `NC1=NCC2c3ccccc3Cc3ccccc3N12` (stereo unspecified), the call was inactive.

On to `CC(=O)Oc1cc(C(C)C)c(OCCN(C)C)cc1C`, for which the call was inactive.

Turning to `CN(C)CC[C@@H](c1ccc(Cl)cc1)c1ccccn1`, the call was inactive.

(Values after PubChem BioAssay (Tox21).)
